Eight molecules from PubChem BioAssay (Tox21) can be followed below.

Inconclusive results are not listed. Unmarked numbers belong to inactive results. The source made the active and inactive calls. Unless noted, the call rests on the fitted dose curve; in most records, active means well fitted curve in the direction sought with a large enough effect in the repeat runs; inconclusive means weak or mixed curves; inactive means no such curve, though single readings can be large; an effect the other way counts as inactive or inconclusive.

Assay [1] is described as follows: qHTS assay to identify small molecule antagonists of the thyroid receptor (TR) signaling pathway - cell viability counter screen (AID 743064). Further: nearly all actives have a fitted effect of over 50% in size. The method in brief: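 Counter screen for cytotoxicity: compound plus T3 (1 nM final) on GH3.TRE-Luc cells, 23.5 h at 37 °C, then fluorescence viability readout with CellTiter-Fluor.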
A general note: Quantitative high-throughput screening tests each substance at several concentrations.

Assay [2] can be described thus: qHTS assay to identify small molecule antagonists of the thyroid receptor (TR) signaling pathway (AID 743065). Further: series mostly up to about 70 µM; nearly all actives have a fitted effect of over 55% in size. The procedure, abridged: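 GH3.TRE-Luc rat pituitary cells (two TREs driving luciferase) were dosed with compound, then stimulated with 1 nM T3 (final) for 23.5 h at 37 C. ONE-Glo luminescence was the read-out, with CellTiter-Fluor fluorescence as the cytotoxicity counter-screen.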

For assay [3], the system named is thyroid hormone receptor (rat, GH3 cells). Nature of the assay: qHTS assay to identify small molecule agonists of the thyroid receptor (TR) signaling pathway (AID 743066; calls by dose curve).
Assay [4] deals with Estrogen receptor (Homo sapiens) (UniProt P03372). Nature of the assay: qHTS assay to identify small molecule antagonists of the estrogen receptor alpha (ER-alpha) signaling pathway (AID 743069; active means well fitted curve in the direction sought with a large enough effect in the signal ratio in the repeat runs, not every such curve was filed as active; the % refers to the signal ratio). The procedure, abridged:
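Beta-lactamase FRET fluorescence is read after 2 hr at room temperature with LiveBLAzer B/G substrate. Before that, ER-alpha-bla HEK293 cells sit 4 hr after plating, then receive compound plus 17beta-estradiol and incubate 18 hr at 37C.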

Assay [5] is described as follows: qHTS assay to identify small molecule antagonists of the estrogen receptor alpha (ER-alpha) signaling pathway - cell viability counter screen (AID 743074; calls by dose curve;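 further: HEK293 cells carrying ER-alpha-UAS-bla reporter stimulated with 17beta-estradiol; nearly all actives have a fitted effect of over 45% in size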).
Assay [6] has as its target Estrogen receptor (Homo sapiens) (UniProt P03372). Nature of the assay: qHTS assay to identify small molecule agonists of the estrogen receptor alpha (ER-alpha) signaling pathway (AID 743075; calls by dose curve;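 further: HEK293 GripTite cells with ER-alpha and UAS-driven beta-lactamase reporter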).
Assay [7] has the same target. Put plainly: qHTS assay to identify small molecule agonists of the estrogen receptor alpha (ER-alpha) signaling pathway using the BG1 cell line (AID 743079). Further: nearly all actives have a fitted effect of over 20% in size. Further: potency means the concentration at half of the fitted maximal effect.
Assay [8] in a line: qHTS assay to identify small molecule antagonists of the estrogen receptor alpha (ER-alpha) signaling pathway using the BG1 cell line (AID 743080; calls by dose curve;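 further: BG1 cells stimulated with 17beta-estradiol alongside compound; series mostly up to about 70 µM; nearly all actives have a fitted effect of over 25% in size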). The method in brief: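 Luminescence from a 4×ERE-luciferase reporter in BG1-Luc-4E2 cells served as read-out. Cells, pre-cultured 5 days in stripped-serum phenol-red-free medium, were exposed to compound with 17beta-estradiol co-stimulation for 21.5 h at 37 C.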

The nature of assay [9]: qHTS assay to identify small molecule antagonists of the estrogen receptor alpha (ER-alpha) signaling pathway using the BG1 cell line - cell viability counter screen (AID 743081).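 Further: compound given together with 17beta-estradiol as the ER stimulus; series mostly up to about 70 µM; nearly all actives have a fitted effect of over 45% in size.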
The next assay addresses Aromatase (Homo sapiens) (UniProt P11511). Put plainly: qHTS assay to identify aromatase inhibitors (AID 743083). Further: series mostly up to about 70 µM; nearly all actives have a fitted effect of over 55% in size.
Assay [10] can be described thus: qHTS assay to identify aromatase inhibitors - cell viability counter screen (AID 743084).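 Further: cells stimulated with testosterone during compound exposure; nearly all actives have a fitted effect of over 55% in size.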
Assay [11] concerns the target Aryl hydrocarbon receptor (Homo sapiens) (UniProt P35869). Put plainly: qHTS assay to identify small molecule that activate the aryl hydrocarbon receptor (AhR) signaling pathway (AID 743085).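 Further: HG2L7.5c1 human HepG2 liver cells with stably integrated DRE-driven firefly reporter; series mostly up to about 70 µM; nearly all actives have a fitted effect of over 15% in size.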 The method in brief:
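Measured in HG2L7.5c1 cells: CellTiter-Fluor signal (30 min incubation, 37C) for viability, then luciferase luminescence (30 min, room temperature). Compound contact time was 24 h at 37C, following a 5 h pre-incubation.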

A short description of assay [12]: qHTS assay to identify small molecule that activate the aryl hydrocarbon receptor (AhR) signaling pathway - cell viability counter screen (AID 743086).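 Further: HepG2 liver cells carrying the AhR DRE luciferase reporter; series mostly up to about 70 µM; nearly all actives have a fitted effect of over 45% in size.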 The procedure, abridged:
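HepG2-AhR-luc (HG2L7.5c1) cells, 4000/well, treated 24 h at 37 C with compound; viability measured as CellTiter-Fluor fluorescence after 30 min in the same wells as the luciferase read.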

The target in assay [13] is Peroxisome proliferator-activated receptor gamma (Homo sapiens) (UniProt P37231). Put plainly: qHTS assay to identify small molecule agonists of the peroxisome proliferator-activated receptor gamma (PPARg) signaling pathway (AID 743094; active means well fitted activation curve with a large enough effect in the signal ratio in the repeat runs, not every such curve was filed as active; the % refers to the signal ratio). The method in brief:
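HEK293H PPARg-bla cells, 5 h settle at 37C/5% CO2; compound (DMSO) 17 h, 37C; B/G FRET substrate 1 h RT; fluorescence intensity read-out. qHTS format.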

A short description of assay [14]: qHTS assay to identify small molecule antagonists of the peroxisome proliferator-activated receptor gamma (PPARg) signaling pathway - cell viability counter screen (AID 743194). Further: nearly all actives have a fitted effect of over 55% in size. The method in brief:
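Cytotoxicity counter screen in PPARg-bla HEK293H cells, same wells as reporter assay. Compounds plus 50 nM rosiglitazone (final) for 17 h at 37 C, then viability read by CellTiter-Glo luminescence.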

Assay [15] in a line: qHTS assay for small molecule agonists of the antioxidant response element (ARE) signaling pathway - cell viability counter screen (AID 743203; calls by dose curve; further: nearly all actives have a fitted effect of over 55% in size). The procedure, abridged: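 Luminescence read-out (CellTiter-Glo, 30 min at room temperature) measured cell viability in the same wells as the ARE beta-lactamase reporter. HepG2 ARE-bla cells were treated with compounds for 16 hrs at 37C/5% CO2.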

A short description of assay [16]: qHTS assay for small molecule activators of the heat shock response signaling pathway - cell viability counter screen (AID 743209). Further: nearly all actives have a fitted effect of over 50% in size. The procedure, abridged: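 HSE-bla HeLa; 1500 cells/well; overnight 37 C, 5% CO2; compound 5 h 37 C; LiveBLAzer B/G substrate 2.5 h RT; CellTiter-Glo 30 min RT; luminescence.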
Assay [17] in a line: qHTS assay for small molecule activators of the heat shock response signaling pathway (AID 743210; active means well fitted activation curve with a large enough effect in the signal ratio in the repeat runs, with a control signal flat, not every such curve was filed as active; the % refers to the signal ratio; further: series mostly up to about 63 µM). The method in brief: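 Beta-lactamase reporter read-out: FRET substrate fluorescence after 2.5 h at RT, following 5 h compound treatment at 37 C of HeLa cells carrying HSE-driven bla reporter; quantitative HTS format.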
Assay [18] in a line: qHTS assay for small molecule agonists of the antioxidant response element (ARE) signaling pathway (AID 743202; active means well fitted activation curve with a large enough effect in the signal ratio in the repeat runs, not every such curve was filed as active; the % refers to the signal ratio). The method in brief:
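HepG2 ARE-bla reporter line, 2,000 cells/well; 5 h preincubation 37 C/5% CO2; compound (DMSO) 16 h 37 C; B/G FRET substrate 2 h RT; fluorescence intensity.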

Assay [19] concerns the target Peroxisome proliferator-activated receptor gamma (Homo sapiens) (UniProt P37231). Put plainly: qHTS assay to identify small molecule antagonists of the peroxisome proliferator-activated receptor gamma (PPARg) signaling pathway (AID 743191; calls by dose curve; further: series mostly up to about 63 µM; nearly all actives have a fitted effect of over 30% in size). The procedure, abridged:
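GeneBLAzer PPARg UAS-bla HEK293H cells, 5 h post-plating, exposed to compounds 17 h at 37C. LiveBLAzer B/G FRET substrate added for 1 h at room temperature; beta-lactamase reporter read by fluorescence intensity.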
On the % scale 0 is the no-effect control and ±100 the full control effect.

Sequence of Aryl hydrocarbon receptor (Homo sapiens) (P35869 whole entry, looked up): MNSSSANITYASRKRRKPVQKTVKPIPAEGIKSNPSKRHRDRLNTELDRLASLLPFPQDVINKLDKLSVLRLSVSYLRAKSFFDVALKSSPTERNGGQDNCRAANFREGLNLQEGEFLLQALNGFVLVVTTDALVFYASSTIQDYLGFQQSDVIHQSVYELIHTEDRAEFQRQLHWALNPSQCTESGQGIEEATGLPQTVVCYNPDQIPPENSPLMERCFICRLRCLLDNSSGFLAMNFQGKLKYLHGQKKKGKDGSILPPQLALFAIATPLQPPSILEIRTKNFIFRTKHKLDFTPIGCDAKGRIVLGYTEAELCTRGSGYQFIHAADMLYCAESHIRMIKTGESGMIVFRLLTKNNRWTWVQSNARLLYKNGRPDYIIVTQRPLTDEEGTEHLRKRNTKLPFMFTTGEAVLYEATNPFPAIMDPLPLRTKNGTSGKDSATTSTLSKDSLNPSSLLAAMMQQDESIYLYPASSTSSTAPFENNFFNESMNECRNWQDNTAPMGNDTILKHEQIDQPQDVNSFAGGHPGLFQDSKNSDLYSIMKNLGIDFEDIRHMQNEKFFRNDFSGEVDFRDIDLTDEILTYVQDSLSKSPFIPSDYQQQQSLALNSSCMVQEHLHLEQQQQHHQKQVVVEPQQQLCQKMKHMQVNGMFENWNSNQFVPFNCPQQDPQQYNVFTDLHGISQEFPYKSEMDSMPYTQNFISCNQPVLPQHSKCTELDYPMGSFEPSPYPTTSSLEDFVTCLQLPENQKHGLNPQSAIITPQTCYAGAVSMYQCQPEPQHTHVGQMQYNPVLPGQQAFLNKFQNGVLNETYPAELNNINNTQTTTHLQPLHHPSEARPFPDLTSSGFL
Sequence of Peroxisome proliferator-activated receptor gamma (Homo sapiens) (P37231 whole entry, looked up): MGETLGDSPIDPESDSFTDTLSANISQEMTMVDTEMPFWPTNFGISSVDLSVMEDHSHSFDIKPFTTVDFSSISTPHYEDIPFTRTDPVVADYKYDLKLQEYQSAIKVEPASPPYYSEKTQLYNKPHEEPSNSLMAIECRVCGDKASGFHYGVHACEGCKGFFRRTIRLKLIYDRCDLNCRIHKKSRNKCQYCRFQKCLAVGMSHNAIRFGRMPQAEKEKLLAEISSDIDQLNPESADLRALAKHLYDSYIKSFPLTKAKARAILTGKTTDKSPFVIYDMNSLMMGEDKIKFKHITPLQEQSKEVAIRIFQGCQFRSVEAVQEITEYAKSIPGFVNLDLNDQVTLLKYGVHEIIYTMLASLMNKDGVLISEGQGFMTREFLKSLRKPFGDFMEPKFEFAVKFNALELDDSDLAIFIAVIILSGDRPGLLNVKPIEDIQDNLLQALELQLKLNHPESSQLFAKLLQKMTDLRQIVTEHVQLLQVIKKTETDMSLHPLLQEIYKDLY
Sequence of Estrogen receptor (Homo sapiens) (P03372 whole entry, looked up): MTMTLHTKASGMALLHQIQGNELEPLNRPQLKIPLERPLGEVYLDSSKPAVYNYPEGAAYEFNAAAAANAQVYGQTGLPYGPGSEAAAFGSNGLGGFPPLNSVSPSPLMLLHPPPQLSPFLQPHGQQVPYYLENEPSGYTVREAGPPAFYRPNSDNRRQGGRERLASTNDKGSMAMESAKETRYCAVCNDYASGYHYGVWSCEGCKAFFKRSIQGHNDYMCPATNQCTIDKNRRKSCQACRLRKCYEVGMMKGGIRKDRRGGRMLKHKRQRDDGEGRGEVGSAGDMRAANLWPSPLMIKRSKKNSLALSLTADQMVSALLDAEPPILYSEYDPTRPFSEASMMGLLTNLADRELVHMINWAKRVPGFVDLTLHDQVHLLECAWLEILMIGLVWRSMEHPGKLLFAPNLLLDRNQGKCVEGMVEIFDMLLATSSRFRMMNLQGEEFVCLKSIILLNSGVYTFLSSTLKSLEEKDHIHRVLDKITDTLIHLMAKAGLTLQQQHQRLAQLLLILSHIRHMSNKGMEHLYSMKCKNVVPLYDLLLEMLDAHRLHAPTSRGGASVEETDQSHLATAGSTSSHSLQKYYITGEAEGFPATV
Sequence of Aromatase (Homo sapiens) (P11511 whole entry, looked up): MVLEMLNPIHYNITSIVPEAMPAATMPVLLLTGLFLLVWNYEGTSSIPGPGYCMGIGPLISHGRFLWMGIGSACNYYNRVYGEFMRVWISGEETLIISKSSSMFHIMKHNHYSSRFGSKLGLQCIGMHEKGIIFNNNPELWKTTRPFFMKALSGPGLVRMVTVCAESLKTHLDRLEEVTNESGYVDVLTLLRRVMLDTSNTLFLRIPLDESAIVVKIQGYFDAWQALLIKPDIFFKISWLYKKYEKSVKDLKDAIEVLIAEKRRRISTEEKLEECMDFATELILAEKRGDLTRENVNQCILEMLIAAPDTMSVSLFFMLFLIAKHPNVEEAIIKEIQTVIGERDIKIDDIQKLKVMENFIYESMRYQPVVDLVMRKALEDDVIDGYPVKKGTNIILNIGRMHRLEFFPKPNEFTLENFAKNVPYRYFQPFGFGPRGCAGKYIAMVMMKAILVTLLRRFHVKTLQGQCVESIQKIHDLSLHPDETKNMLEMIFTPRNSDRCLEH

As for `COc1ccccc1OCC(O)CN1CCN(CC(=O)Nc2c(C)cccc2C)CC1` (centres undefined), the Potency result (in assay [1]; in assay [2]; in assay [6]; in assay [7]; in [9]; with Aromatase (Homo sapiens)) was “inactive” throughout. The Potency entry in [10], in assay [11], in assay [12] and in [15] was “inactive” in each case. The call in assay [3], in assay [4], in assay [5], in assay [8], in assay [13] and in assay [14] was inactive. Besides, the outcome in assay [16] and in assay [17] was inactive.
For the molecule `O=C(O)CCCl`, the Potency entry (in [1]; in assay [2]; in assay [6]; in [7]; in assay [9]; with Aromatase (Homo sapiens)) was “inactive” each time. Also, the Potency result in assay [10], in [11], in [12], in [18] and in assay [15] was “inactive” in each case. The call in assay [3], in [4], in assay [5], in assay [8], in [13] and in [14] was inactive. Also, the molecule was called inactive in assay [16] and in assay [17].
Take `CCCCC/C=C\CCC=O`: the Potency entry (in assay [1]; in assay [2]; in assay [6]; in assay [7]; in assay [9]; in the assay with Aromatase (Homo sapiens)) was “inactive” in each case. Moreover, the Potency entry in assay [10], in assay [11], in [12] and in assay [15] was “inactive” throughout. Also, the result in assay [3], in assay [4], in assay [5], in assay [8], in assay [13] and in [14] was inactive. The call in [16] and in assay [17] was inactive.
For `Nc1cc(=O)[nH]c(N)n1`, the Potency result (in assay [1]; in [2]; in [6]; in assay [7]; in [9]; with Aromatase (Homo sapiens)) was “inactive” each time. Moreover, the Potency result in assay [10], in assay [11], in assay [12], in assay [19], in [18] and in assay [15] was “inactive” throughout. Besides, the outcome in [3], in assay [4], in [5], in [8], in [13] and in [16] was inactive. Moreover, the call in assay [17] was inactive.
`CCCCC(CC)COC(=O)c1ccccc1O` (centres undefined): the Potency entry (in assay [1]; in assay [2]; in assay [6]; in assay [9]; with Aromatase (Homo sapiens); in assay [10]) was “inactive” throughout. The Potency result in assay [11], in assay [12], in assay [19], in assay [18] and in [15] was “inactive” each time. Also, the molecule was classed as inactive in [3], in [4], in assay [5], in assay [8], in assay [13] and in assay [14]. The molecule was classed as inactive in assay [17]. In addition, the Potency in assay [7] was 16.8 µM (active).
On to `N=c1nc(N2CCCCC2)cc(N)n1O`, for which the Potency result (in assay [1]; in assay [2]; in [6]; in [7]; in assay [9]; with Aromatase (Homo sapiens)) was “inactive” in each case. Besides, the Potency entry in assay [10], in assay [11], in assay [12], in [19] and in assay [15] was “inactive” throughout. Moreover, the molecule was classed as inactive in assay [3], in [4], in [5], in [8], in [13] and in [14]. The molecule was called inactive in assay [16].
For `CCN(CC)CCNC(=O)c1cc(S(C)(=O)=O)ccc1OC`, the Potency result (in assay [1]; in assay [2]; in assay [6]; in assay [7]; in [9]; with Aromatase (Homo sapiens)) was “inactive” in each case. Also, the Potency entry in assay [10], in assay [11], in assay [12], in [19], in [18] and in assay [15] was “inactive” each time. In addition, the result in assay [3], in assay [4], in [5], in assay [8], in assay [13] and in assay [14] was inactive. Moreover, the outcome in [17] was inactive.
With `NCCCNCCSP(=O)(O)O`, the Potency entry (in [1]; in assay [2]; in assay [6]; in assay [7]; in assay [9]; with Aromatase (Homo sapiens)) was “inactive” in each case. The Potency result in [10], in assay [11] and in assay [12] was “inactive” in each case. The outcome in assay [3], in assay [4], in [5], in assay [8] and in assay [13] was inactive. For the same molecule, the ratio activity, negative = inhibition in assay [19] is -8.68% [at 13.2 µM]. The activation in assay [18] was -5.66% [at 8.36 µM]; in [17] it was -0.51% [at 13.2 µM]. Further, in assay [15], the viability change, negative = cytotoxic is 1.31% [at 8.36 µM]. For the same molecule, the activity change, negative = cytotoxicity in assay [16] was 4.97% [at 13.2 µM].
